Laboratory results published in PubChem BioAssay (NCATS).
Values joined by “and” are separate entries in the source; they are usually repeats but may differ in a detail not shown here. Equal values may be shown once. Results filed as inconclusive are left out. A call without a number means that no potency is given here. Unmarked numbers belong to inactive results. Active and inactive are the calls of the source. Calls follow the shape of the dose curve; as a rule, active = well fitted curve in the direction sought with a large enough effect; inconclusive = small, poorly fitted or top-dose-only effect, or another doubt; inactive = no such curve, though single readings can be large; an effect the other way counts as inactive or inconclusive. Numbered stars: 1 amine (or outer) side, 2 acyl side, 3 side chain; on linkers, the order of the positions; unused ones are H or OH. Bridge positions count the residues as written; N and C are the ends. Square brackets hold non-standard residues; d marks the D form. Peptide text beside a SMILES is read from it. I, II: the chains in the order shown. Actinocin(9to1) = Cc1c2oc3c(C)ccc(C(=O)[*:1])c3nc-2c(C(=O)[*:2])c(N)c1=O; NMeV = CN[CH](C(=O)O)C(C)C; Sar = CNCC(=O)O

Experiments:
[1] = Viability qHTS for spleen associated tyrosine kinase inhibitor (SYKi) naive MV4-11 cells (AID 1963823); also: nearly all actives have a fitted effect of over 40% in size
Outline: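 SYKi-naive MV4-11 AML cells, 500 per well, were exposed to library compounds for 72 hr at 37 C, 5% CO2. Viability was then read by CellTiter-Glo luminescence after 10 min at room temperature.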

[2] = Viability qHTS for spleen associated tyrosine kinase inhibitor (SYKi) drug resistant MV4-11 cells (AID 1963824); also: nearly all actives have a fitted effect of over 35% in size
Outline: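 SYK inhibitor-resistant MV4-11 AML cells, 500 per well, added to predispensed compounds and incubated 72 hr at 37 C, 5% CO2. Viability measured by CellTiter-Glo luminescence after 10 min at room temperature.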

[3] = Quantitative highthroughput screen to assess conditional lethalithy of NOMO1 cells grown in RPMI1640 with untreated serum (RPMI+s) (AID 1963876); also: nearly all actives have a fitted effect of over 35% in size
Outline: (§1)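 Each medium arm—HPLM with 10% dialyzed FBS, or RPMI1640 with 5 mM glucose and 10% untreated or dialyzed FBS—was screened against an 11-point, 3-fold compound titration for 48 h at 37 °C, with CellTiter-Glo luminescence as endpoint.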

[4] = Quantitative highthroughput screen to assess conditional lethalithy of NOMO1 cells grown in RPMI1640 with dialyzed fetal bovine serum (RPMI+ds) (AID 1963877); also: nearly all actives have a fitted effect of over 30% in size; as to Viability: series mostly up to about 46 µM
Outline: as §1

[5] = Quantitative highthroughput screen to assess conditional lethalithy of NOMO1 cells grown in Human Plasma-Like Medium with dialyzed fetal bovine serum (HPLM+ds) (AID 1963878); also: nearly all actives have a fitted effect of over 35% in size
Outline: as §1

[6] = Quantitative highthroughput screen to assess conditional lethalithy of P12 Ichikawa cells grown in Human Plasma-Like Medium with dialyzed fetal bovine serum (HPLM+ds) (AID 1963879); details: Potency: viability; also: nearly all actives have a fitted effect of over 35% in size; as to Viability: series mostly up to about 46 µM
Outline: as §1

[7] = Quantitative highthroughput screen to assess conditional lethalithy of P12 Ichikawa cells grown in RPMI1640 with dialyzed fetal bovine serum (RPMI+ds) (AID 1963880); details: Potency: P12-Ichikawa viability; also: nearly all actives have a fitted effect of over 35% in size
Outline: as §1

[8] = Quantitative highthroughput screen to assess conditional lethalithy of P12 Ichikawa cells grown in RPMI1640 with untreated serum (RPMI+s) (AID 1963881); details: Potency: viability; also: nearly all actives have a fitted effect of over 35% in size; as to Viability: series mostly up to about 46 µM
Outline: as §1

[9] = Quantitative highthroughput screen to assess conditional lethalithy of SEM cells grown in Human Plasma-Like Medium with dialyzed fetal bovine serum (HPLM+ds) (AID 1963882); also: nearly all actives have a fitted effect of over 35% in size; as to Viability: series mostly up to about 46 µM
Outline: as §1

[10] = Quantitative highthroughput screen to assess conditional lethalithy of SEM cells grown in RPMI1640 with unreated serum (RPMI+s) (AID 1963883); also: nearly all actives have a fitted effect of over 35% in size
Outline: as §1

[11] = Quantitative highthroughput screen to assess conditional lethalithy of SEM cells grown in RPMI1640 with dialyzed fetal bovine serum (RPMI+ds) (AID 1963884); also: nearly all actives have a fitted effect of over 35% in size; as to Viability: series mostly up to about 46 µM
Outline: as §1

[12] = Cellular viability qHTS for adrenocortical cancer (ACC) cell line SW-13 (AID 1963989); details: SW-13 ACC cells viability, CellTiter-Glo, 48 h; activity (max response): stronger effect = lower value; also: nearly all actives have a fitted effect of over 65% in size;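 as to activity (max response): cells grown in serum-free medium with ITS supplement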
Outline: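 Compound titrations (up to 46 uM final, in DMSO) were applied to SW-13 cells for 48 h at 37C/5% CO2. Reading used CellTiter-Glo after 20 min at room temperature; fitted curves yielded IC50 and efficacy.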

[13] = Cellular viability qHTS for adrenocortical cancer (ACC) cell line NCI-H295R (AID 1963990); also: nearly all actives have a fitted effect of over 60% in size
Outline: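 Readout: CellTiter-Glo luminescence, 20 min RT. Exposure: 48 h, 37C/5% CO2. Cells: NCI-H295R, ITS-DMEM serum-free. Range: up to 46 uM. Analysis: 4PL fit, IC50 plus efficacy.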
Potency is read from the fitted curve at half-maximal effect.

With `CC(C)OC(=O)C1=CN(C(=O)c2ccc(F)c(F)c2)CC(C)(C)c2c1[nH]c1ccccc21` the Potency [1] was 8.33 µM (active), the Potency [2] was 13.2 µM (active) and the Potency [3] was “inactive”. For the same molecule, the Potency [4] was “inactive”, the Potency [5] was “inactive” and the Potency [6] was “inactive”. The Potency [7] was “inactive”, the Potency [8] was “inactive” and the Potency [9] was “inactive”. For the same molecule, the Potency [10] was “inactive”, the Potency [11] was “inactive” and the activity (max response) [12] was -5.24%. The Potency [13] was “inactive”.

For `O=C1c2c(O)cc(O)cc2OC(c2ccc(O)c(O)c2)C1O` (stereo not drawn), the Potency [1] was “inactive”, the Potency [2] was “inactive” and the Potency [3] was “inactive”. The Potency [4] was “inactive”, the Potency [5] was “inactive” and the Potency [6] was “inactive”. The Potency [7] was “inactive”, the Potency [8] was “inactive” and the Potency [9] was “inactive”. For the same molecule, the Potency [10] was “inactive”, the Potency [11] was “inactive” and the activity (max response) [12] was -4.92%. The Potency [13] was “inactive”.

In the case of `CC(C)C[C@H](NC(=O)CNC(=O)c1cc(Cl)ccc1Cl)B1OC(=O)CC(CC(=O)O)(C(=O)O)O1` (stereo partly drawn), the Potency [1] is reported as 0.148 µM (active), the Potency [2] is reported as 0.118 µM (active) and the Potency [3] is reported as 372 nM (active). For the same molecule, the Potency [4] was 418 nM (active), the Potency [5] was 372 nM (active) and the Potency [6] was 332 nM (active). For the same molecule, the Potency [7] was 296 nM (active), the Potency [8] was 296 nM (active) and the Potency [9] was 118 nM (active). For the same molecule, the Potency [10] was 93.5 nM (active), the Potency [11] was 118 nM (active) and the Potency [12] was 1410 nM (active). For the same molecule, the Potency [13] was 355 nM (active).

For `Cc1nc(-c2ccc(OCC(C)C)c(C#N)c2)sc1C(=O)O`, the Potency [1] was “inactive”, the Potency [2] was “inactive” and the Potency [3] was “inactive”. For the same molecule, the Potency [4] was “inactive”, the Potency [5] was “inactive” and the Potency [6] was “inactive”. For the same molecule, the Potency [7] was “inactive”, the Potency [8] was “inactive” and the Potency [9] was “inactive”. The Potency [10] was “inactive”, the Potency [11] was “inactive” and the activity (max response) [12] was 5.55% and 8.19%. The Potency [13] was “inactive”.

For `CC1CCN(c2cc(N3CCN(C)CC3)ccc2NC(=O)c2cc(C#N)c[nH]2)CC1`, the Potency [1] was 5.25 µM (active), the Potency [2] was 11.8 µM (active) and the Potency [3] was “inactive”. For the same molecule, the Potency [4] was “inactive”, the Potency [5] was “inactive” and the Potency [6] was “inactive”. The Potency [7] was “inactive”, the Potency [8] was “inactive” and the Potency [9] was “inactive”. For the same molecule, the Potency [10] was “inactive”, the Potency [11] was “inactive” and the activity (max response) [12] was -21.1%. The Potency [13] was “inactive”.

With `OC(Cn1cncn1)(Cn1cncn1)c1ccc(F)cc1F` the Potency [1] was “inactive”, the Potency [2] was “inactive” and the Potency [3] was “inactive”. The Potency [4] was “inactive”, the Potency [5] was “inactive” and the Potency [6] was “inactive”. The Potency [7] was “inactive”, the Potency [8] was “inactive” and the Potency [9] was “inactive”. The Potency [10] was “inactive”, the Potency [11] was “inactive” and the activity (max response) [12] was 1.07% and 11%. The Potency [13] was “inactive”.

In the case of `Cc1cc(-c2ncc(CC(=O)Nc3ccc(-c4cnccn4)cn3)cc2C)ccn1`, the Potency [1] is reported as 5.25 µM (active), the Potency [2] is reported as 2.06 µM (active) and the Potency [3] is reported as “inactive”. The Potency [4] was “inactive”, the Potency [5] was “inactive” and the Potency [6] was “inactive”. The Potency [7] was “inactive”, the Potency [8] was “inactive” and the Potency [9] was “inactive”. The Potency [10] was “inactive”, the Potency [11] was “inactive” and the activity (max response) [12] was -24.1%. The Potency [13] was “inactive”.

With `CN1c2ccccc2C(=O)N2CCc3c([nH]c4ccccc34)C21` (stereo not drawn) the Potency [1] was 1.64 µM (active), the Potency [2] was 1.16 µM (active) and the Potency [3] was “inactive”. The Potency [4] was “inactive”, the Potency [5] was “inactive” and the Potency [6] was “inactive”. The Potency [7] was “inactive”, the Potency [8] was “inactive” and the Potency [9] was “inactive”. The Potency [10] was “inactive”, the Potency [11] was “inactive” and the Potency [12] was 2240 nM (active). For the same molecule, the Potency [13] was 1780 nM (active).

For `C=C(C)[C@@H]1CC[C@]2(C)CC[C@]3(C)[C@H](CC[C@@H]4[C@@]5(C)CC[C@H](O)C(C)(C)[C@H]5CC[C@]43C)[C@@H]12`, the Potency [1] was “inactive”, the Potency [2] was “inactive” and the Potency [3] was “inactive”. For the same molecule, the Potency [4] was “inactive”, the Potency [5] was “inactive” and the Potency [6] was “inactive”. For the same molecule, the Potency [7] was “inactive”, the Potency [8] was “inactive” and the Potency [9] was “inactive”. For the same molecule, the Potency [10] was “inactive”, the Potency [11] was “inactive” and the activity (max response) [12] was 4.74%. The Potency [13] was “inactive”.

In the case of `CNC1CCC(N(Cc2cccc(-c3ccncc3)c2)C(=O)c2sc3ccccc3c2Cl)CC1` (stereo not drawn), the Potency [1] is reported as 7.31 µM (active) and 5.25 µM (active), the Potency [2] is reported as 5.8 µM (active) and 5.25 µM (active) and the Potency [3] is reported as 3320 nM (active). For the same molecule, the Potency [4] was 16600 nM (active), the Potency [5] was 1480 nM (active) and the Potency [6] was 1180 nM (active). For the same molecule, the Potency [7] was 1660 nM (active), the Potency [8] was 2090 nM (active) and the Potency [9] was 1320 nM (active). For the same molecule, the Potency [10] was 372 nM (active), the Potency [11] was 833 nM (active) and the Potency [12] was 10000 nM (active). For the same molecule, the Potency [13] was 6310 nM (active).

With `Cc1c2oc3c(C)ccc(C(=O)NC4C(=O)NC(C(C)C)C(=O)N5CCCC5C(=O)N(C)CC(=O)N(C)C(C(C)C)C(=O)OC4C)c3nc-2c(C(=O)NC2C(=O)NC(C(C)C)C(=O)N3CCCC3C(=O)N(C)CC(=O)N(C)C(C(C)C)C(=O)OC2C)c(N)c1=O` (stereo not drawn) (I: TVP[Sar][NMeV] / II: TVP[Sar][NMeV]; ester I:1-I:C, II:1-II:C; linker I:N-II:N via Actinocin(9to1); configuration not given here) the Potency [1] was 0.0014 µM (active), the Potency [2] was 0.001 µM (active) and the Potency [3] was “inactive”. The Potency [4] was “inactive”, the Potency [5] was “inactive” and the Potency [6] was “inactive”. The Potency [7] was “inactive”, the Potency [8] was “inactive” and the Potency [9] was “inactive”. For the same molecule, the Potency [10] was “inactive”, the Potency [11] was “inactive” and the Potency [12] was 9 nM (active). The Potency [13] was 802 nM (active).

With `COc1cccc2c1C(=O)c1c(O)c3c(c(O)c1C2=O)C[C@@](O)(C(=O)CO)C[C@@H]3O[C@H]1C[C@H](N)[C@@H](O)[C@H](C)O1` the Potency [1] was 0.0661 µM (active), the Potency [2] was 0.0525 µM (active) and the Potency [3] was 2960 nM (active). For the same molecule, the Potency [4] was 2960 nM (active), the Potency [5] was 3320 nM (active) and the Potency [6] was 2960 nM (active). The Potency [7] was 2960 nM (active), the Potency [8] was 2960 nM (active) and the Potency [9] was 2640 nM (active). The Potency [10] was 1480 nM (active), the Potency [11] was 2640 nM (active) and the Potency [12] was 1120 nM (active). For the same molecule, the Potency [13] was 8910 nM (active).

In the case of `CN(C)Cc1c(C(=O)NCCOc2ccc(C(=O)NO)cc2)oc2ccccc12`, the Potency [1] is reported as 326 nM (active) and 296 nM (active), the Potency [2] is reported as 259 nM (active) and 235 nM (active) and the Potency [3] is reported as 4180 nM (active). The Potency [4] was 4180 nM (active), the Potency [5] was 4180 nM (active) and the Potency [6] was 2350 nM (active). For the same molecule, the Potency [7] was 2960 nM (active), the Potency [8] was 2090 nM (active) and the Potency [9] was 1180 nM (active). The Potency [10] was 1320 nM (active), the Potency [11] was 1480 nM (active) and the Potency [12] was 1260 nM (active).
